The list is not random: actives were taken first. Their share in the collection is about 10%.
NPR1 antag – antagonists of human natriuretic peptide receptor Npr1; 1.6% of 76,000 active; P16066; Potency, µM (highest dose often 46.3 µM), inactives show top-dose activity change, negative = inhibition, usual class: inhibitors; HEK293 hNpr1 GloSensor cGMP, ANP-stimulated luminescence; AID 1347048; calls by dose curve; also: nearly all actives have a fitted effect of over 60% in size
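HEK293 cells stably expressing human Npr1 and cGMP GloSensor pGS-40F, loaded 2 h with 2% GloSensor reagent, given compound 30 min at room temperature. Luminescence read before and 20 min after 0.1 nM hNppA.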
NIH3T3 tox – NIH 3T3 cell cytotoxicity | NIH 3T3 viability, CellTiter-Glo ATP luminescence, 48-72 h | 4.3% of 94,000 active | Potency, µM (series often up to 96.7 µM), inactives show at the top dose activity change, negative = cytotoxicity, hits mostly inhibitors; also: nearly all actives have a fitted effect of over 55% in size
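Cells were seeded at 400 per well, treated with pin-transferred compound, and kept 48 or 72 hr at 37 °C before CellTiter-Glo addition and luminescence imaging of cellular ATP.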
HEK293 tox – cytotoxic compounds in HEK 293 cells; 6.6% of 94,000 active; AID 1345083; HEK 293 viability, ATP luminescence (CellTiter-Glo), 48-72 h; Potency, µM (highest dose often 115 µM), for inactives: top-dose activity change, negative = cytotoxicity, usual class: inhibitors; also: nearly all actives have a fitted effect of over 60% in size
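CellTiter-Glo luminescence (cellular ATP) was read after 48 or 72 hr of compound exposure at 37 degree Celsius. Cells were HEK 293 plated at 250 cells/well.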
GPT2 inh – inhibitors of human GPT2 alanine aminotransferase | Q8TD30 | Recombinant GPT2, coupled pyruvate oxidase/HRP Amplex Red fluorescence | Potency, µM (series often up to 57.7 µM), for the others: at the highest dose activity change, negative = inhibition, actives largely listed as inhibitors | 0.25% of 100,000 active; also: nearly all actives have a fitted effect of over 60% in size
Target sequence (Q8TD30 whole entry, looked up): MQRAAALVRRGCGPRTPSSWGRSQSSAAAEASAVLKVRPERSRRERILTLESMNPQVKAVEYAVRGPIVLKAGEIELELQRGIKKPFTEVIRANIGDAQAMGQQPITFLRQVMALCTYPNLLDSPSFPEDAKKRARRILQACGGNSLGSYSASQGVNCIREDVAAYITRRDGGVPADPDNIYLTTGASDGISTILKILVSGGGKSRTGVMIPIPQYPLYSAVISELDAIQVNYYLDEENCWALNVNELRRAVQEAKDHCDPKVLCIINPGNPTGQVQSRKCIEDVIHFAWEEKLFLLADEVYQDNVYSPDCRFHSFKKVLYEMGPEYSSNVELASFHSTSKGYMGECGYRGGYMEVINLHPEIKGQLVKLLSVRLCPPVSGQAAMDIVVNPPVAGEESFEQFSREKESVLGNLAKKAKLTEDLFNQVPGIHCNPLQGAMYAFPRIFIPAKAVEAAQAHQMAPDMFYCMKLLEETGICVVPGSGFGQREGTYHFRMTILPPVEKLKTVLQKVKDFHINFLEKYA
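Recombinant GPT2 (10ng/uL) with 250uM a-KG and 2mM L-alanine, 30 min at room temperature, in HEPES pH 7.5 buffer. Pyruvate detected by pyruvate oxidase/HRP/Amplex Red fluorescence after 30 min in the dark; AOA (50uM) as positive control.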
Luciferase inh – Photinus pyralis luciferase inhibition | Potency, µM (titrated, usually from 115 µM), most hits filed as inhibitors | purified P. pyralis luciferase, luminescence, biochemical | P08659 | 2.5% of 76,000 active | AID 1347043; also: nearly all actives have a fitted effect of over 65% in size
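FLuc 10nM, D-luciferin 10uM, ATP 10uM, Mg acetate 10mM, Tris acetate pH 7.5, Tween/BSA; cpd qHTS; enzyme added last; CCD luminescence.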
Starred values were filed as active, the others as inactive; i = inactive; ? = inconclusive; . = no result given; [ ] = another dose, or the depositor's remark. Unless noted, calls follow the shape of the dose curve; as a rule, active = well fitted curve in the direction sought with a large enough effect; inconclusive = small, poorly fitted or top-dose-only effect, or another doubt; inactive = no such curve, though single readings can be large; an effect the other way counts as inactive or inconclusive. % is scaled to controls: 0 for no effect and ±100 for the full control effect; potency is read from the fitted curve at half-maximal effect.

SMILES | NPR1 antag | NIH3T3 tox | HEK293 tox | GPT2 inh | Luciferase inh
CC(Oc1ccccc1)C(=O)N1CC(Oc2cccc(-c3nc(-c4ccccc4)no3)c2)C1 (centres undefined) | -27% | 28µM* | 32µM* | 4% | ?
O=C(NCc1ccc(F)cc1)C1CCN(c2nccc(Nc3ccccc3Cl)n2)CC1 | . | ? | ? | 4% | .
COc1ccc(C(=O)NC[C@H]2COCc3nc4cc(C(F)(F)F)ccc4n32)cc1 | 0%[70.6 µM] | ? | ? | -4%[88.5 µM] | i
CCn1ncc(CN2CC[C@@H]3C(=O)NCCCCCCN(Cc4ccncc4)[C@@H]3C2)c1C | 0% | -10% | -5% | i | i
OCC1(Cc2ccccc2Cl)CCN(Cc2cc3ccccc3o2)CC1 | ? | ? | 18µM* | 1% | i
CC(C)CNC(=O)c1ccc2c(c1)NC(C)(COCC1CC1)CO2 (centres undefined) | -2%[70.6 µM] | ? | ? | i | i
C=CCO[C@@H]1CCN2C(=O)c3cc(-c4cc(Cl)ccc4OC)ccc3NC(=O)[C@H]12 | -16%[70.6 µM] | 100µM* | 63µM* | -3%[88.5 µM] | i
COC(=O)c1ccc2nc(C[C@@H]3C[C@@H](C(C)C)[C@H](CNC(=O)c4cccnc4)C=C3C)[nH]c2c1 | -5% | ? | ? | 3% | i
CCOC(=O)c1cccc(NC(=O)N2CC[C@@H](CC(=O)N[C@@H](CO)CC(C)C)[C@@H](CC)C2)c1 | 0% | ? | i | -7% | i
COc1ccccc1Nc1ccnc(N2CCC(C(=O)NCCCc3ccccc3)CC2)n1 | . | ? | ? | i | .
CC(C)c1noc(-c2ccn3c(CNC(=O)c4ccc(N(C)C)cc4)nnc3c2)n1 | 0% | -12% | 1% | i | i
COc1ccc(CNC[C@H]2O[C@H](Cc3cc(-c4ccccc4)on3)CC[C@@H]2O)cc1 | -19%[70.6 µM] | 40µM* | 89µM* | 0%[88.5 µM] | i
O=C(NCCc1ccc(Cl)cc1)c1ccc2nnc(-c3ccc(OC(F)(F)F)cc3)n2c1 | . | -22% | 79µM* | i | .
O=C(c1ccc(C(F)(F)F)cc1)N1CCN(C(=O)c2nc3cccnc3n(CCc3ccccc3)c2=O)CC1 | . | ? | 45µM* | -15% | .
O=[N+]([O-])c1cccc(-c2noc([C@@H]3Cc4nc[nH]c4CN3Cc3ccc(F)cc3)n2)c1 | ? | ? | 50µM* | -24%[88.5 µM] | i
Fc1ccc2nc([C@H]3CCN(Cc4cccs4)C3)[nH]c2c1 | ? | ? | 71µM* | -1%[88.5 µM] | 40µM*
COc1cccc(Nc2cc(-c3cccs3)nc3c(C)noc23)c1 | -10%[70.6 µM] | 79µM* | 100µM* | 2%[88.5 µM] | i
O=C(CCCc1ccccc1)N1CCCC1c1nc(C2CCOCC2)no1 (centres undefined) | -6% | -27% | ? | i | i
CCCn1cc(-c2ccnc(NC3CCN(Cc4ccccn4)CC3)n2)c(C)n1 | -6% | ? | 28µM* | i | i
COc1cccc(C(=O)N2CCN(c3ccc4nnc(C5CC5)n4n3)CC2)c1 | . | -25% | -9% | . | .
O=C([C@@H]1C[C@H](c2ccc(F)cc2)N(Cc2ccccc2Cl)C1)N1CC(O)C1 | -13%[70.6 µM] | 89µM* | 71µM* | -8%[88.5 µM] | i
CSc1cccc(NC(=O)O[C@@H]2CC[C@]3(C)C(CC[C@@H](O)[C@H]3CC(=O)NCc3ccccc3)[C@]2(C)CO)c1 (some centres undefined) | -20% | 40µM* | 35µM* | 2% | i
CCOC(=O)C1=C(C)N=C2SC=C(CC(=O)N3CCC(C)CC3)N2C1c1ccccc1F (centres undefined) | -16% | ? | 40µM* | i | i
C#CCNC(=O)C1CCCN1c1nc2ncccc2o1 (centres undefined) | 7%[70.6 µM] | -16%[138 µM] | -2%[172 µM] | i | i
COc1ccc(-c2nc(C(C)C)nc3c2CN([S+](=O)([O-])c2cccc(OC)c2)CC3)cc1 | 8% | ? | ? | i | i
SMILES | NPR1 antag | NIH3T3 tox | HEK293 tox | GPT2 inh | Luciferase inh
CN1CCCCC1COc1ccc2c(n1)CN(Cc1ccccc1F)C(=O)CO2 (centres undefined) | -5%[70.6 µM] | ? | ? | -14%[88.5 µM] | i
COc1ccc(CN2CCC3(CC2)C(=NC2CCCCC2)NC(=O)N3c2cc(F)cc(F)c2)cc1 | . | -17% | -15% | i | .
O=C1NCCCCCN(C(=O)COc2ccc(F)cc2)[C@H]2CCC[C@@H]12 | 0% | -15% | 4% | i | i
Cc1ccc(Nc2ccnc(N3CCCC3C(=O)NCC3CC3)n2)cc1 (centres undefined) | . | -8% | 35µM* | i | .
NC(=O)N1CCCC(C(=O)N2CCN(c3nsc4ccccc34)CC2)C1 (centres undefined) | 1% | ? | 25µM* | 1% | i
Cc1nc2cccnc2n1CC1CCCN(S(=O)(=O)Cc2ccc(Cl)cc2)C1 (centres undefined) | ? | ? | 32µM* | -21% | i
COc1ccc(CN2C[C@H]3CN(Cc4ccc(Cl)cc4)CCN3C2=O)cc1 | ? | ? | 71µM* | -13%[88.5 µM] | i
Cc1ccccc1CC1(CO)CCCN(c2ccc(-c3nccn3C)nn2)C1 (centres undefined) | ? | ? | 32µM* | 2% | i
C[C@@H]1C(=O)O[C@H]2[C@H]1CC[C@@]1(C)Cc3sc(NC(=O)Nc4ccc(Oc5ccccc5)cc4)nc3[C@@H](C)[C@H]21 | 5% | ? | ? | 0% | ?
COc1cccc(CN2C(=O)CCCCC2C(=O)NCCc2nc3ccccc3n2C)c1 (centres undefined) | -15% | 2% | 2% | i | i
CCCc1ccc([S+](=O)([O-])N2CCC3(CC2)CNC(=O)C3CO)cc1 (centres undefined) | . | -16% | ? | . | .
c1ccc(-c2nc3ncccc3[nH]2)cc1 | 0%[70.6 µM] | -29%[174 µM] | ? | -4%[88.5 µM] | ?
COc1ccc(CC(=O)N2CCC(c3n[nH]c(=O)n3-c3ccc(C)cc3)CC2)cc1 | 0% | 32µM* | -8% | i | i
COc1ccccc1-c1cccc(CN2CCC(NC(=O)Cc3ccc(F)cc3)CC2)c1 | . | 32µM* | ? | ? | .
Cc1ccc(C)c(C(=O)N2CCN(c3cc(-c4ccc(Cl)cc4)[nH]n3)CC2)c1 | 14µM* | ? | 25µM* | 0% | i
O=C1CCCCC(CNC(=O)c2cn[nH]c2-c2ccc(F)cc2)N1 (centres undefined) | . | -9% | -3% | -3% | .
CCc1nc2c(c(-c3ccc(O)cc3)n1)CCN(Cc1ccc(OC(F)(F)F)cc1)CC2 | -27% | ? | ? | -4% | i
Cn1cnc(S(=O)(=O)N2CC(c3nc(CCOCC4CC4)no3)C2)c1 | . | i | i | -1% | .
O=C(C1CCCN(C(=O)C2CC2)C1)N1CCC(N2CCOC2=O)CC1 (centres undefined) | . | -21%[138 µM] | -21%[172 µM] | i | .
COc1ccc(Cn2cc(-c3ccc(F)c(C(N)=O)c3)cn2)cc1 | -1% | ? | ? | -10% | i
O=C(CCC1CCCC1)N1CC[C@@H]2COCCN(Cc3ccncc3)[C@@H]2C1 | . | ? | ? | -18% | .

Assay outcomes: PubChem, National Center for Advancing Translational Sciences (NCATS)
